In article PMC9911399, “Two distinct binding modes provide the RNA-binding protein RbFox with extraordinary sequence specificity”:
Positions count from the first letter of the chain named. Whole data set: some 16,000 sequences, median “ka relative to ugcaugu” near 0.096, cut for the highest 2% near 0.35. Only a selection was taken, and the highest values are over-represented in it overall.

T1: RBFOX1 RRM RbFoxmut (Fox-RRM*) (Homo sapiens, UniProt Q9NWB1 109-208, R118D;E147R;N151S;E152T)
T1 sequence: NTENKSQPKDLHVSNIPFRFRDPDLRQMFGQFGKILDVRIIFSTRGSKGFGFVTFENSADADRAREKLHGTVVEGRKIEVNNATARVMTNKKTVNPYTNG

B1: GCACGUG (DNA:RNA)
RNA: GGGAGACCGGAAUUCAGAUUGUCCGCACGUGUUAAAUCCCGUCGUAGCCACCA
DNA 1: CAATCTGAATTCCGGTCTCCC
DNA 2: TGGTGGCTACGACGGGATT
B2: ACGCACG (DNA:RNA)
RNA: B1 RNA with G25A, A27G, G29A, U30C
DNA 1: CAATCTGAATTCCGGTCTCCC
DNA 2: TGGTGGCTACGACGGGATT
B3: GUCCACG (DNA:RNA)
RNA: B1 RNA with C26U, A27C, G29A, U30C
DNA 1: CAATCTGAATTCCGGTCTCCC
DNA 2: TGGTGGCTACGACGGGATT
B4: ACGUCCG (DNA:RNA)
RNA: B1 RNA with G25A, A27G, C28U, G29C, U30C
DNA 1: CAATCTGAATTCCGGTCTCCC
DNA 2: TGGTGGCTACGACGGGATT
B5: GCACGAA (DNA:RNA)
RNA: B1 RNA with U30A, G31A
DNA 1: CAATCTGAATTCCGGTCTCCC
DNA 2: TGGTGGCTACGACGGGATT
B6: GCACGCG (DNA:RNA)
RNA: B1 RNA with U30C
DNA 1: CAATCTGAATTCCGGTCTCCC
DNA 2: TGGTGGCTACGACGGGATT
B7: CCGCACG (DNA:RNA)
RNA: B1 RNA with G25C, A27G, G29A, U30C
DNA 1: CAATCTGAATTCCGGTCTCCC
DNA 2: TGGTGGCTACGACGGGATT
B8: GCGCACG (DNA:RNA)
RNA: B1 RNA with A27G, G29A, U30C
DNA 1: CAATCTGAATTCCGGTCTCCC
DNA 2: TGGTGGCTACGACGGGATT
B9: GCACGUC (DNA:RNA)
RNA: B1 RNA with G31C
DNA 1: CAATCTGAATTCCGGTCTCCC
DNA 2: TGGTGGCTACGACGGGATT
B10: GCACGUA (DNA:RNA)
RNA: B1 RNA with G31A
DNA 1: CAATCTGAATTCCGGTCTCCC
DNA 2: TGGTGGCTACGACGGGATT
B11: GCACGAG (DNA:RNA)
RNA: B1 RNA with U30A
DNA 1: CAATCTGAATTCCGGTCTCCC
DNA 2: TGGTGGCTACGACGGGATT
B12: CGCACCG (DNA:RNA)
RNA: B1 RNA with G25C, C26G, A27C, C28A, G29C, U30C
DNA 1: CAATCTGAATTCCGGTCTCCC
DNA 2: TGGTGGCTACGACGGGATT
B13: UGCUUUG (DNA:RNA)
RNA: B1 RNA with G25U, C26G, A27C, C28U, G29U
DNA 1: CAATCTGAATTCCGGTCTCCC
DNA 2: TGGTGGCTACGACGGGATT
B14: CUGAGUG (DNA:RNA)
RNA: B1 RNA with G25C, C26U, A27G, C28A
DNA 1: CAATCTGAATTCCGGTCTCCC
DNA 2: TGGTGGCTACGACGGGATT
B15: UCACCCA (DNA:RNA)
RNA: B1 RNA with G25U, G29C, U30C, G31A
DNA 1: CAATCTGAATTCCGGTCTCCC
DNA 2: TGGTGGCTACGACGGGATT
B16: UAGGGAC (DNA:RNA)
RNA: B1 RNA with G25U, C26A, A27G, C28G, U30A, G31C
DNA 1: CAATCTGAATTCCGGTCTCCC
DNA 2: TGGTGGCTACGACGGGATT
B17: CCCCAGG (DNA:RNA)
RNA: B1 RNA with G25C, A27C, G29A, U30G
DNA 1: CAATCTGAATTCCGGTCTCCC
DNA 2: TGGTGGCTACGACGGGATT
B18: GAGGUUG (DNA:RNA)
RNA: B1 RNA with C26A, A27G, C28G, G29U
DNA 1: CAATCTGAATTCCGGTCTCCC
DNA 2: TGGTGGCTACGACGGGATT
B19: AGGGUUG (DNA:RNA)
RNA: B1 RNA with G25A, C26G, A27G, C28G, G29U
DNA 1: CAATCTGAATTCCGGTCTCCC
DNA 2: TGGTGGCTACGACGGGATT
B20: AGGGGGG (DNA:RNA)
RNA: B1 RNA with G25A, C26G, A27G, C28G, U30G
DNA 1: CAATCTGAATTCCGGTCTCCC
DNA 2: TGGTGGCTACGACGGGATT
B21: ACCAGGG (DNA:RNA)
RNA: B1 RNA with G25A, A27C, C28A, U30G
DNA 1: CAATCTGAATTCCGGTCTCCC
DNA 2: TGGTGGCTACGACGGGATT
B22: CAGGUUG (DNA:RNA)
RNA: B1 RNA with G25C, C26A, A27G, C28G, G29U
DNA 1: CAATCTGAATTCCGGTCTCCC
DNA 2: TGGTGGCTACGACGGGATT
B23: GAGGAGG (DNA:RNA)
RNA: B1 RNA with C26A, A27G, C28G, G29A, U30G
DNA 1: CAATCTGAATTCCGGTCTCCC
DNA 2: TGGTGGCTACGACGGGATT
B24: CACCAGG (DNA:RNA)
RNA: B1 RNA with G25C, C26A, A27C, G29A, U30G
DNA 1: CAATCTGAATTCCGGTCTCCC
DNA 2: TGGTGGCTACGACGGGATT
B25: ACCGAGG (DNA:RNA)
RNA: B1 RNA with G25A, A27C, C28G, G29A, U30G
DNA 1: CAATCTGAATTCCGGTCTCCC
DNA 2: TGGTGGCTACGACGGGATT
B26: UCCCCAC (DNA:RNA)
RNA: B1 RNA with G25U, A27C, G29C, U30A, G31C
DNA 1: CAATCTGAATTCCGGTCTCCC
DNA 2: TGGTGGCTACGACGGGATT
B27: CUACCCG (DNA:RNA)
RNA: B1 RNA with G25C, C26U, G29C, U30C
DNA 1: CAATCTGAATTCCGGTCTCCC
DNA 2: TGGTGGCTACGACGGGATT
B28: GUGUCAG (DNA:RNA)
RNA: B1 RNA with C26U, A27G, C28U, G29C, U30A
DNA 1: CAATCTGAATTCCGGTCTCCC
DNA 2: TGGTGGCTACGACGGGATT
B29: AUACAAG (DNA:RNA)
RNA: B1 RNA with G25A, C26U, G29A, U30A
DNA 1: CAATCTGAATTCCGGTCTCCC
DNA 2: TGGTGGCTACGACGGGATT
B30: CAAUGCG (DNA:RNA)
RNA: B1 RNA with G25C, C26A, C28U, U30C
DNA 1: CAATCTGAATTCCGGTCTCCC
DNA 2: TGGTGGCTACGACGGGATT
B31: GGGAUGA (DNA:RNA)
RNA: B1 RNA with C26G, A27G, C28A, G29U, U30G, G31A
DNA 1: CAATCTGAATTCCGGTCTCCC
DNA 2: TGGTGGCTACGACGGGATT

biological target: T1, RBFOX1 RRM RbFoxmut (Fox-RRM*); assay: EMSA; HiTS-Eq, 1 nM pool, 10 min; buffer printed only for the single-RNA assays: 10 mM Tris pH 7.5, 150 mM NaCl, 3.4 mM EDTA, 0.001% NP-40, 30 C; conditions: tags: His6 N-terminal (pET28a); label: 5' 32P
In short: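 A pool of RNA with 7 randomized nucleotides, 5′-radiolabelled and with DNA-annealed flanks, was equilibrated at 1 nM for 10 min in 50 µL with purified RbFox RRM, wild type or mutant, across increasing protein concentrations. Free RNA was separated by 8% native PAGE, excised, reverse-transcribed, barcoded by PCR and sequenced. Relative association constants were obtained from read-count changes of each RNA species versus the control reaction and normalised to the cognate motif.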

In order of falling binding signal:
1. B19  0.578 KA relative to UGCAUGU
2. B18  0.552 KA relative to UGCAUGU
3. B11  0.405 KA relative to UGCAUGU
4. B8  0.397 KA relative to UGCAUGU
5. B10  0.382 KA relative to UGCAUGU
6. B22  0.371 KA relative to UGCAUGU
7. B2  0.354 KA relative to UGCAUGU
8. B1  0.324 KA relative to UGCAUGU
9. B31  0.267 KA relative to UGCAUGU
10. B5  0.256 KA relative to UGCAUGU
11. B7  0.236 KA relative to UGCAUGU
12. B6  0.184 KA relative to UGCAUGU
13. B13  0.179 KA relative to UGCAUGU
14. B12  0.17 KA relative to UGCAUGU
15. B14  0.142 KA relative to UGCAUGU
16. B28  0.137 KA relative to UGCAUGU
17. B30  0.13 KA relative to UGCAUGU
18. B4  0.121 KA relative to UGCAUGU
19. B26  0.118 KA relative to UGCAUGU
20. B9  0.117 KA relative to UGCAUGU
21. B3  0.114 KA relative to UGCAUGU
22. B20  0.104 KA relative to UGCAUGU
23. B24  0.0996 KA relative to UGCAUGU
24. B17  0.0949 KA relative to UGCAUGU
25. B29  0.0924 KA relative to UGCAUGU
26. B23  0.0833 KA relative to UGCAUGU
27. B15  0.0824 KA relative to UGCAUGU
28. B16  0.0789 KA relative to UGCAUGU
29. B21  0.0771 KA relative to UGCAUGU
30. B25  0.0689 KA relative to UGCAUGU
31. B27  0.0609 KA relative to UGCAUGU
